Sampled rows, rich in hits. Any-hit rate of the full collection: about 5.9%.
AHR act = activates the human aryl hydrocarbon receptor; activation, % at 5 µM; AHR-responsive luciferase reporter cells, luminescence; AID 2796; 320,000 compounds, 2.5% hits; P35869; in the data active means activation above about 47%;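 further: 0% = vehicle wells and 100% = reference agonist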
HSF1 activator = increases HSF-1 driven luciferase reporter signal; NIH3T3-HGL HSF-1 luciferase reporter, MG132, 8 h; 100% = twice DMSO control signal; activation, % at 9 µM; 300,000 compounds, 1.7% hits;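 active means mean replicate activation of at least 50% with a set share of replicates each reaching 50%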;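 further: 0% = median of the neutral control wells and 100% = twice that signal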
GAA850 FXN act = activators of GAA850 frataxin (FXN) promoter; HEK293 lucGAA850 FXN promoter luciferase reporter, 24 h; percent of 10 µM SAHA response; activation, % at 6 µM; 360,000 compounds, 0.56% hits; AID 540364;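 active means activation above the average of all compounds screened plus 3 SD, cutoff fixed separately per campaign, cut at about 7.5% in these data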;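 further: 0% = DMSO wells and 100% = 10 µM SAHA wells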
HSF1 inhib = HSF1 inhibition; activity change, negative = inhibition, % at 7.5 µM (by protocol); NIH3T3-HGL HSE-luciferase, MG132-induced, luminescence 8 h; stronger effect = lower value; 300,000 compounds, 0.77% hits; AID 2098;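 active means more than half of replicate wells show activity change below -50%, luminescence cut by over half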;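 further: luciferase reports HSF-1 transcriptional activity via heat shock element; 0% = median of DMSO wells and -100% = zero luminescence signal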
HSP90 inh = blocks HSP90-mediated luciferase refolding in reticulocyte lysate; 290,000 compounds, 0.91% hits; Rabbit reticulocyte lysate, luciferase refolding luminescence, 3 h; inhibition, % at 5.6 µM;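 active means inhibition above the screen-wide mean plus 3 SD, computed separately per campaign, cut at about 16% in these data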;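 further: 0% = DMSO wells and 100% = 60 µM geldanamycin wells; inhibitors lower the luminescence because luciferase stays unfolded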
DAX1 inh = inhibits human nuclear receptor DAX1; inhibition, % at 6.75 µM; HEK293 Gal4-DAX1 luciferase reporter, luminescence; 340,000 compounds, 0.99% hits; P51843;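 active means inhibition above the mean over all tested compounds plus 3 SD, cut at about 4.2% in these data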;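 further: 0% = DAX1-transfected cells with DMSO and 100% = empty-vector control cells with DMSO; inhibition shows as a rise in luminescence from relieved DAX1 repression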
Target sequence (P51843 207-470 limits assumed): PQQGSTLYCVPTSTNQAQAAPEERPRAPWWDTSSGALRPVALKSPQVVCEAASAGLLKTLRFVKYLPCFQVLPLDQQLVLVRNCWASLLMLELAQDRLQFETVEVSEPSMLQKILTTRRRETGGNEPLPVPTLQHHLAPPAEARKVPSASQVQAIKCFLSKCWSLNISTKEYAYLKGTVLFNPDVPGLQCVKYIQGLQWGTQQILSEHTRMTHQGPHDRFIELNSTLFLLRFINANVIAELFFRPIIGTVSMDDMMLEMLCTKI
* = called active by the depositor; ? = inconclusive; . = no result given.

SMILES	AHR act	HSF1 activator	GAA850 FXN act	HSF1 inhib	HSP90 inh	DAX1 inh
COc1ccc(C(=O)NCCn2cc(SCC(=O)N3CCOCC3)c3ccccc32)cc1	3.6	-14.7	-3.6	-12.2	46.7*	-1.6
Nc1ccccc1S(=O)(=O)NC1=NCCCCC1	-2.2	-0.8	-0.1	-7.0	-3.1	4.4*
CN1CCN(c2ccc(NC(=O)c3ccc([N+](=O)[O-])o3)cc2Cl)CC1	2.1	-79.3	1.7	-77.5*	1.0	-1.7
Cc1ccc2cc(NC(=O)C3(C)CCN(C)C3)ccc2n1 (stereo unspecified)	.	.	0.0	.	.	.
CCOC(=O)c1c(S(=O)(=O)Nc2ccccn2)c(C)n(C)c1C	-0.6	-2.6	2.3	-4.6	-4.1	0.4
CCOC(=O)c1cc(-c2ccccc2C)n(CC2CC(c3cccc([N+](=O)[O-])c3)=NO2)n1 (stereo unspecified)	0.6	.	2.5	.	.	0.1
CCOCCCn1c(SCC(=O)NCc2ccc3c(c2)OCO3)nc2ccccc2c1=O	70.3*	9.9	1.2	-4.6	0.6	0.8
O=C(CCC(=O)N1CCN(Cc2ccc(F)cc2)CC1)Nc1nnc(C2CCCCC2)s1	1.1	-4.8	1.5	-0.8	3.6	1.1
CCCCNC(=S)N(C)/N=C/c1c(C)[nH]c2ccccc12	71.4*	14.8	1.1	0.0	0.0	-2.0
O=S(=O)(Nc1cccc(-n2cnnn2)c1)c1cccc(Cl)c1	20.2	1.3	0.7	-1.3	0.3	0.4
O=C(Nc1cccc([N+](=O)[O-])c1)c1ccccc1	10.3	10.6	-0.7	-4.6	0.4	-0.7
Cc1cccc(N=C2NC(=O)S/C2=C\c2ccco2)c1	67.6*	8.3	1.2	6.8	4.0	-0.7
CN1CCSc2ccc(C(=O)Nc3cc(F)ccc3F)cc21	31.2	76.0*	7.2	53.1	-0.6	9.5*
C=CCn1c(NCc2ccc3c(c2)OCO3)nc2ccccc21	42.8	.	4.4	.	1.3	0.3
C/C(=N\NC(=O)c1cc(C)oc1C)c1ccc2ccccc2c1	13.8	15.3	1.7	11.3	1.9	4.4*
Cc1cc(C)nc(SCC(=O)N/N=C\C(Br)=C\c2ccccc2)n1	3.2	?	0.1	27.2	2.3	-1.6
CC(=O)c1ccc(NC(=O)c2ccc([N+](=O)[O-])o2)cc1	.	90.8*	6.9	93.7	9.4	-1.8
OCCCNc1nc(-c2ccc(Cl)cc2)nnc1-c1ccccc1	64.4*	3.0	6.6	5.7	-1.3	-1.5
COCCn1c(C)cc(C2=NNC(=Nc3ccc(Cl)cc3Cl)SC2)c1C	-2.2	-9.2	1.5	-10.6	9.1	1.7
COc1ccc(C(=O)Nc2cc3c4c(c2)CC(=O)N4CCC3)cc1	-1.9	7.4	-0.7	-1.9	.	2.5
CCN(CC)S(=O)(=O)c1ccc2c(c1)nc(SCC(=O)NCC1CCCO1)n2CC (stereo unspecified)	-2.1	-0.1	0.4	-7.3	.	-1.6
Cc1[nH]c2ccccc2c1/C=N/NC(=O)c1cccc(F)c1	42.5	-1.1	3.2	15.1	0.2	7.8*
Cc1ccc(-c2nc(SCC(=O)NCC3CCCO3)c(-c3ccc(C)cc3)[nH]2)cc1 (stereo unspecified)	54.1*	-14.3	0.4	0.1	-2.3	-1.2
O=C(CCl)Nc1ccc(N=Nc2ccccc2)cc1	.	67.7*	-0.4	56.0	2.3	1.6
COc1ccc(-c2nnc3ccc(SCC(=O)NCC4CCCO4)nn23)cc1 (stereo unspecified)	-0.8	95.3*	-2.5	30.5	9.6	-0.7
SMILES	AHR act	HSF1 activator	GAA850 FXN act	HSF1 inhib	HSP90 inh	DAX1 inh
O=C(N/N=C/c1cccnc1)c1cccc(F)c1	11.8	4.3	2.3	5.6	3.0	4.9*
CC1CCCN(C(=O)CN(c2ccccc2)S(=O)(=O)c2ccc(F)cc2)C1 (stereo unspecified)	1.5	.	-0.3	.	.	-0.4
CCCn1c(-c2ccc(OC)cc2)nc2ccccc21	24.9	14.5	1.9	9.8	0.7	0.3
O=C(O)CC(Cc1ccc(Cl)cc1)C(=O)Nc1ccccc1 (stereo unspecified)	1.4	5.4	0.5	-10.1	0.1	-1.1
CC(C)OC(=O)N(C)C[C@@H]1OCc2cnnn2CCCC(=O)N([C@@H](C)CO)C[C@@H]1C	.	.	-0.1	.	.	1.1
CC(=O)Nc1ccc(CNc2nc3cc(-c4cccc(C(F)(F)F)c4)sc3c(=O)n2C)cc1	.	.	-4.0	.	.	.
O=C(NC(=S)Nc1ccc(CN2CCOCC2)cc1)c1cccc(F)c1	.	18.4	0.8	11.2	-4.2	0.1
CCC1C(=NO)C(CC)C(c2ccccc2)NC1c1ccccc1 (stereo unspecified)	1.1	59.3*	-2.3	12.0	-3.2	0.3
Cc1ccccc1-c1ccc(=O)n(CC(=O)Nc2ccc(C(=O)N3CCCC3)cc2)n1	7.9	12.9	1.7	-11.8	-0.8	-0.2
CCOC(=O)N1CCN(CC(O)COC2CC(C)CC(C)(C)C2)CC1 (stereo unspecified)	3.3	-87.8	0.4	-84.5*	-3.5	-1.3
O=C(NNC(=O)c1ccccc1[N+](=O)[O-])c1ccccc1[N+](=O)[O-]	-2.8	.	0.1	.	-0.3	0.9
CCOC(=O)c1c(C)[nH]c(C)c1C(=O)CSc1nc2ccccc2n1CC	28.8	-41.7	-4.9	-26.4	2.3	-1.6
CCCn1c(=S)[nH]c2cc(C(=O)N3CCN(c4ccc(F)cc4)CC3)ccc2c1=O	.	.	1.1	.	.	1.3
CC(C)(C)c1ccc(OCc2ccc(C(=O)NCc3cccnc3)o2)cc1	17.8	111.5*	3.8	56.5	11.2	-0.2
O=C(c1cc(-c2ccc(Br)cc2)on1)N1CCCCCC1	-4.5	45.3	3.4	25.4	5.7	1.7
COC(=O)c1ccc2c(C)c(C(C)(C)O)[nH]c2c1	-0.3	4.7	1.6	-2.9	-6.0	2.3
CCc1ccc(N(CC(=O)N2CCCC2)S(C)(=O)=O)cc1	.	.	1.3	.	.	-0.9
NC(=O)c1nsc(C(=O)N(c2cccc(F)c2)C(C(=O)NCC2CCCO2)c2c[nH]c3ccccc23)c1N (stereo unspecified)	64.6*	12.8	-0.3	8.4	0.0	0.5
NC(=O)c1nsc(C(=O)N(c2ccc(F)cc2)C(C(=O)NCC2CCCO2)c2c[nH]c3ccccc23)c1N (stereo unspecified)	74.1*	8.9	1.9	1.2	-0.3	-0.4
O=c1c2ccccc2cnn1CCOc1cccc(Br)c1	-0.7	93.8*	1.3	54.8	-1.8	2.5
NS(=O)(=O)c1ccc(CCNC(=O)c2ccc(OCC3CCCO3)cc2)cc1 (stereo unspecified)	-4.0	6.3	0.9	-1.1	0.6	-0.1
CC(=O)c1c(N2CCN(CCO)CC2)nc(=S)n(-c2ccccc2)c1C	1.9	-71.6	0.1	-64.3*	-1.3	-0.5
Cc1ccccc1/C=C\c1nc2ccccc2c(=O)[nH]1	37.6	121.6*	4.3	70.4	-1.3	2.3
CCN(CC)c1ccc(C(=O)NNC(=O)CN2C(=O)NC(C)(c3ccccc3)C2=O)cc1 (stereo unspecified)	1.5	.	0.6	.	.	-0.2
COc1cccc(OCCCOc2ccc([N+](=O)[O-])cc2Cl)c1	12.0	2.6	1.4	-0.5	0.9	1.1
O=C(CCCO)c1ccc2c(c1)OCCO2	2.9	-68.9	3.1	-60.0*	-3.6	1.2
CN1C(=O)NC(c2ccccc2)C2=C1CN(c1ccc3ccccc3c1)C2=O (stereo unspecified)	67.8*	0.5	-2.1	4.6	3.0	0.6

Screening data deposited in PubChem by several laboratories.
